Laboratory results as given in PubChem BioAssay (Tox21).
“And” between values parts separate entries of the source, which are not always exact repeats. Equal values may be shown once. Inconclusive results are not listed. The source made the active and inactive calls. Unless noted, calls come from the whole dose curve; as a rule, active = well fitted curve in the direction sought with a large enough effect in the repeat runs; inconclusive = weak or mixed curves; inactive = no such curve, though single readings can be large; an effect the other way counts as inactive or inconclusive.

Assays:
[1] = qHTS assay for small molecule agonists of the p53 signaling pathway (AID 651631; calls by dose curve; note: nearly all actives have a fitted effect of over 15% in size; note: potency is the fitted concentration of half-maximal effect)
Summary of the method: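 Fluorescence intensity from cleaved LiveBLAzer B/G substrate (2 h, room temperature) served as the signal. Beforehand, HCT-116 reporter cells bearing p53 response elements were treated 16 h at 37 °C with DMSO-dissolved compounds.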

[2] = qHTS assay for small molecules that induce genotoxicity in human embryonic kidney cells expressing luciferase-tagged ATAD5 (AID 651632); note: nearly all actives have a fitted effect of over 15% in size; note: potency is the fitted concentration of half-maximal effect
Summary of the method: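 HEK293T cells carrying a luciferase reporter tagged to ATAD5 were exposed to compound or DMSO vehicle for 16 hr at 37C, 5% CO2. Amplite was added, and after 30 min at room temperature luciferase activity was read as a marker of ATAD5 induction.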

[3] = qHTS assay for small molecule agonists of the p53 signaling pathway - cell viability (AID 651633; calls by dose curve; note: nearly all actives have a fitted effect of over 30% in size; note: potency is the fitted concentration of half-maximal effect)
Summary of the method: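 p53RE-bla cells were treated with compound for 16 hours at 37 C. Cytotoxicity was then measured as CellTiter-Glo luminescence after 30 min at room temperature.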

[4] = qHTS assay for small molecules that induce genotoxicity in human embryonic kidney cells expressing luciferase-tagged ATAD5 - cell viability (AID 651634; calls by dose curve; note: nearly all actives have a fitted effect of over 25% in size; note: potency is the fitted concentration of half-maximal effect)
Summary of the method: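 HEK293T cells expressing luciferase-tagged ATAD5 were exposed to compound or DMSO for 15.5 hr at 37C, 5% CO2. Viability was then read as live-cell protease activity by CellTiter-Fluor fluorescence after 30 min at 37C.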

[5] = qHTS assay for small molecule disruptors of the mitochondrial membrane potential - cell viability (AID 720634; calls by dose curve; note: nearly all actives have a fitted effect of over 20% in size; note: potency is the fitted concentration of half-maximal effect)
Summary of the method: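 HepG2 cells seeded overnight at 37 C, then exposed to compound or DMSO for 1 hr at 37 C, 5% CO2. m-MPI dye added, then CellTiter-Glo for 30 min at room temperature; viability read as ATP luminescence.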

[6] = qHTS assay for small molecule disruptors of the mitochondrial membrane potential (AID 720635); note: potency is the fitted concentration of half-maximal effect
Summary of the method: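 HepG2 cells exposed to compound 1 hr at 37C, then Mito-MPS dye 30 min. Ratio read of aggregate (540/590 nm) versus monomer (490/535 nm) fluorescence.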

[7] = qHTS assay to test for compound auto fluorescence at 590 nm (red) in HepG2 cells (AID 720674)
Summary of the method: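 Fluorescence at 590 nm emission following 540 nm excitation was recorded from HepG2 wells one hour after compound transfer, with DMSO-only wells as vehicle and Rose Bengal sodium equivalency as the scale.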

[8] = qHTS assay to test for compound auto fluorescence at 535 nm (green) in HepG2 cells (AID 720675)
[9] = qHTS assay to test for compound auto fluorescence at 460 nm (blue) in HEK293 cells (AID 720678)
Summary of the method: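 After cell attachment (4-5 hr, 37C), compounds were pinned onto HEK293 monolayers in 10% dialyzed FBS medium. The blue channel (405/460 nm) was read following overnight culture. Equivalency was calculated against triamterene.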

[10] = qHTS assay to test for compound auto fluorescence at 535 nm (green) in HEK293 cells (AID 720680)
[11] = qHTS assay to test for compound auto fluorescence at 460 nm (blue) in HEK293 cell free culture (AID 720681)
Summary of the method: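 Compounds were added to cell-free DMEM with 10% FBS and fluorescence read directly. The blue channel used 405 nm excitation and 460 nm emission, with triamterene as the reference fluorophore.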

[12] = qHTS assay to test for compound auto fluorescence at 535 nm (green) in HEK293 cell free culture (AID 720682)
Summary of the method: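 Intrinsic compound fluorescence is measured in culture medium containing 10% FBS, with excitation at 485 nm and detection at 535 nm, referenced to fluorescein.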

[13] = qHTS assay to test for compound auto fluorescence at 590 nm (red) in HEK293 cell free culture (AID 720683)
Summary of the method: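 Cell-free wells of DMEM with 10% FBS received compound, and intrinsic fluorescence was read at excitation/emission 540/590 nm. Values expressed as equivalence to Rose Bengal sodium.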

[14] = qHTS assay to test for compound auto fluorescence at 590 nm (red) in HepG2 cell free culture (AID 720684)
Summary of the method: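 Compounds are added to culture medium (MEM, 10% FBS) lacking cells, then fluorescence is read at excitation 540 nm, emission 590 nm, with Rose Bengal sodium as the equivalency standard.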

[15] = qHTS assay to test for compound auto fluorescence at 460 nm (blue) in HepG2 cell free culture (AID 720685)
Summary of the method: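 Compound (23 nL) or DMSO pinned into cell-free MEM with 10% FBS; blue fluorescence read at 405/460 nm excitation/emission, expressed as auto-fluorescence equivalency to triamterene.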

[16] = qHTS assay to test for compound auto fluorescence at 535 nm (green) in HepG2 cell free culture (AID 720686)
[17] = qHTS assay to test for compound auto fluorescence at 460 nm (blue) in HepG2 cells (AID 720687)
Summary of the method: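 HepG2 cells in MEM with 10% FBS, attached overnight at 37 C, were exposed to compound or DMSO for 1 hr at 37 C, 5% CO2. Blue fluorescence was read at 405/460 nm, with triamterene as reference fluorophore.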

[18] = target: Glucocorticoid receptor (Homo sapiens) (UniProt P04150); assay: qHTS assay to identify small molecule antagonists of the glucocorticoid receptor (GR) signaling pathway (AID 720692; active = well fitted inhibition curve with a large enough effect in the signal ratio in the repeat runs, not every such curve was filed as active; the % refers to the signal ratio; note: potency is the fitted concentration of half-maximal effect)
Chain of Glucocorticoid receptor (Homo sapiens) (P04150 whole entry, looked up): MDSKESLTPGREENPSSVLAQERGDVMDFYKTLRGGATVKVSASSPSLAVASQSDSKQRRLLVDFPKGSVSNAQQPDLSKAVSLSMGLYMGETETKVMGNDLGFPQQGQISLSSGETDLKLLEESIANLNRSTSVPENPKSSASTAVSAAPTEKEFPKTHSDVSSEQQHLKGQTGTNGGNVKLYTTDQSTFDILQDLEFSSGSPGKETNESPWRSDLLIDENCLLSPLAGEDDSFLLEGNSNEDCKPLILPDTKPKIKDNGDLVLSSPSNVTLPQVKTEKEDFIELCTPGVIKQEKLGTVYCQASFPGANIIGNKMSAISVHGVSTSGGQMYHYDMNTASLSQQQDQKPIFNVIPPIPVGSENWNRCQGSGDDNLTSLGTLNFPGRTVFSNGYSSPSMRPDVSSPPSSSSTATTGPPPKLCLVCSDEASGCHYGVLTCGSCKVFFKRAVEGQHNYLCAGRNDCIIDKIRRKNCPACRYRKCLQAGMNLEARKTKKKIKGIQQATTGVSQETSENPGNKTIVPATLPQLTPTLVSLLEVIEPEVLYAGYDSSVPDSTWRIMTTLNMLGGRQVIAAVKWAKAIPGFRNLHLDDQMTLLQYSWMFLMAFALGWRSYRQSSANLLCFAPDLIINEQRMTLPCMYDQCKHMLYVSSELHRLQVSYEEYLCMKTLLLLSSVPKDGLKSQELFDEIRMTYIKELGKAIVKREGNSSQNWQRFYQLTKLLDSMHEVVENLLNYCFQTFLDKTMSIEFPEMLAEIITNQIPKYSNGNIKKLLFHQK
Summary of the method: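 GR-bla HeLa cells (beta-lactamase reporter under glucocorticoid response element) were pre-plated 4 h at 37 C, treated with compounds plus 5 nM dexamethasone (final) for 18 h, then read by LiveBLAzer B/G FRET fluorescence after 2 h.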

[19] = qHTS assay to test for compound auto fluorescence at 590 nm (red) in HEK293 cells (AID 720679)
Summary of the method: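 Plates of HEK293 cells (10% dialyzed FBS) are treated with 23 nL compound or DMSO vehicle after a 4-5 hr attachment period, incubated overnight at 37C, and read for red fluorescence at 540/590nm.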

[20] = target: Glucocorticoid receptor (Homo sapiens) (UniProt P04150); assay: qHTS assay to identify small molecule agonists of the glucocorticoid receptor (GR) signaling pathway (AID 720691; active = well fitted activation curve with a large enough effect in the signal ratio in the repeat runs, not every such curve was filed as active; the % refers to the signal ratio); conditions: GR-bla HeLa, beta-lactamase reporter ratio, 18 h; activation: at 62.4 µM (top of the series)
Summary of the method: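 GR-bla HeLa cells (beta-lactamase reporter under glucocorticoid response element) were plated 4 h at 37 C/5% CO2, given compounds in DMSO, and incubated 18 h at 37 C. LiveBLAzer B/G FRET substrate was added for 2 h at room temperature, then fluorescence intensity read.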

Measured: Potency

COC(=O)C1=C(C)NC(C)=C(C(=O)OCC(C)C)C1c1ccccc1[N+](=O)[O-] (stereo not given)
inactive: [2] | [3] | [5] | [7] | [8] | [9] | [10] | [11] | [12] | [13] | [14] | [15] | [16] | [17]
active: [1] 26.6 µM | [4] 29.8 µM and 48.6 µM | [6] 11.9 µM and 43.3 µM | [18] 24.5 µM

O=C(Nc1cccc(Cl)c1)OCC#CCCl
inactive: [2] | [7] | [8] | [9] | [19] | [10] | [11] | [12] | [13] | [14] | [15] | [16] | [17]
active: [1] 8.63 µM | [3] 68.6 µM | [4] 61.1 µM | [6] 21.7 µM

CCCC/C=C/CCCCO
inactive: [1] | [2] | [3] | [4] | [5] | [7] | [8] | [9] | [19] | [10] | [11] | [12] | [13] | [14] | [15] | [16] | [17] | [20] | [18]

CCCC1O[C@@H]2C[C@H]3[C@@H]4CCC5=CC(=O)C=C[C@]5(C)[C@H]4[C@@H](O)C[C@]3(C)[C@]2(C(=O)CO)O1 (stereo not given in full)
inactive: [1] | [2] | [3] | [4] | [5] | [6] | [7] | [8] | [9] | [19] | [10] | [11] | [12] | [13] | [14] | [15] | [16]

N=C1N=C(N)c2ccccc21
inactive: [5] | [7] | [9] | [19] | [10] | [11] | [12] | [13] | [14] | [15] | [16] | [17]
active: [1] 24.3 µM | [2] 21.7 µM | [3] 21.7 µM

O=C1C=CC(=O)N1
inactive: [2] | [7] | [9] | [19] | [10] | [11] | [12] | [13] | [14] | [15] | [16]
active: [1] 49.8 µM | [5] 49.8 µM | [6] 28 µM
